Among the data in PubChem BioAssay (EPA / NIEHS) are outcome and AC50 values, retold here.

Values joined by “and” are separate entries in the source; they are usually repeats but may differ in a detail not shown here. Equal values may be shown once. Inconclusive results are not listed. More than one record can exist for a structure, and the calls need not agree. Active and inactive are the calls of the source. Rule for the calls, unless noted: active = hit-call score of the fitted dose curve at least 0.9, where 1 is the maximum; inactive = score below 0.9.

Assay [1] in a line: CCTE_Mundy_HCI_Cortical_Synap_Neur_Matur_NeuriteSpotCountPerNeuron: CCTE's Synaptogenesis and Neurite Maturation Assay in rat cortical cells for Neurite Spot Count per Neuron Count, Mundy Lab (AID 2284215). Put shortly:
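High-content imaging counts synaptophysin puncta along MAP2-labelled neurites per neuron after chemical exposure of rat cortical cells from DIV 7 to termination at DIV 12 (AraC added DIV 5). Loss of signal relative to DMSO.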

A short description of assay [2]: CCTE_Mundy_HCI_Cortical_Synap_Neur_Matur_SynapseCount: CCTE's Synaptogenesis and Neurite Maturation Assay in rat cortical cells for Synapse Count, Mundy Lab (AID 2284218). In short, it runs like this: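 Synapse count per neuron is measured in rat cortical neurons exposed to chemicals between DIV 7 and DIV 12, with glial growth arrested by AraC at DIV 5. Synaptophysin and MAP2 staining is imaged automatically; activity is fitted relative to DMSO.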

Assay [3] can be described thus: CCTE_Mundy_HCI_hN2_NOG_NeuriteCount: CCTE's Neurite Outgrowth Assay in human hN2 cells for Neurite Count, Mundy Lab (AID 2284219; active = hit-call score of the fitted dose curve at least 0.9, where 1 is the maximum). In short, it runs like this: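 In this morphology assay, hNP1-derived neurons received test chemical 2 h post-plating and were fixed two days later in warm paraformaldehyde/sucrose containing Hoechst 33342. Neurites, labelled by rabbit anti-βIII-tubulin (1:800) and Alexa Fluor-488 (1:500), were counted automatically.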

Assay [4] can be described thus: CCTE_Mundy_HCI_hN2_NOG_NeuriteLength: CCTE's Neurite Outgrowth Assay in human hN2 cells for Neurite Length, Mundy Lab (AID 2284220; active = hit-call score of the fitted dose curve at least 0.9, where 1 is the maximum). In short, it runs like this: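 Using βIII-tubulin immunofluorescence and Hoechst nuclear counterstain, this component quantifies neurite length in hNP1-derived neurons.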
Assay [5] is described as follows: CCTE_Mundy_HCI_Cortical_Synap_Neur_Matur_NeuriteCount: CCTE's Synaptogenesis and Neurite Maturation Assay in rat cortical cells for Neurite Count, Mundy Lab (AID 2284222).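 For outcome: exposure from day 7 to day 12 in vitro with readout at day 12.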 Put shortly: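 Rat primary cortical cells; AraC added at DIV 5, chemicals dosed with media change at DIV 7 through DIV 12. MAP2/synaptophysin/Hoechst immunostaining, high-content imaging of neurite number; fitted relative to DMSO.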

A short description of assay [6]: CCTE_Mundy_HCI_Cortical_Synap_Neur_Matur_CellBodySpotCount: CCTE's Synaptogenesis and Neurite Maturation Assay in rat cortical cells for Cell Body Spot Count, Mundy Lab (AID 2284223). Put shortly:
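High-content imaging counts synaptophysin puncta on neuronal cell bodies per neuron after MAP2/synaptophysin immunostaining. Rat primary cortical cells, glia arrested with AraC at DIV 5, were exposed DIV 7–12; signal decrease measured against DMSO.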

The nature of assay [7]: CCTE_Mundy_HCI_hN2_NOG_NeuronCount: CCTE's Neurite Outgrowth Assay in human hN2 cells for Neuron Count, Mundy Lab (AID 2284221; active = hit-call score of the fitted dose curve at least 0.9, where 1 is the maximum). The protocol:
CCTE_Mundy_HCI_hN2_NOG is a multiplexed, cell-based-readout assay that uses immature neurons derived from hNP1 neuroprogenitor cells with measurements taken at 50.33 hours after chemical dosing in a microplate: 96-well plate.CCTE_Mundy_HCI_hN2_NOG_NeuronCount is one of four components of the CCTE_Mundy_HCI_hN2_NOG assay. It measures cell viability related to number of neurons using High Content Imaging of fluorescently labelled markers.[…] Using a type of morphology reporter, loss -of-signal activity can be used to understand developmental effects.
Exposure starts 2 hours post-plating by adding 10 ul of the working solution to 90 ul of media in the wells for a 1/10 dilution. Forty-eight hours after chemical treatment cells are fixed by direct addition of 100 ul of warm (37C) Dulbecco's phosphate buffered saline (DPBS) fixative solution containing 8% paraformaldehyde, 8% sucrose, and 0.1% of 3 mg/ml Hoechst 33342 into each well. Primary antibodies are prepared by dilution in Immunocytochemical Staining Buffer (ISB), 10X Dulbecco's PBS, 0.1% Saponin, 5% Bovine Serum Albumin, 0.5% NaN3 (Sodium Azide) and betaIII-tubulin (rabbit anti-betaIII-tubulin, 1:800) followed by Alexa Fluor-488 secondary (1:500) to label neuronal cell bodies and neurites. A Cellomics ArrayScan VTi HCS Reader is used for automated image acquisition and analysis of neurite outgrowth.

The nature of assay [8]: CCTE_Mundy_HCI_hNP1_Pro_ResponderAvgInten: CCTE's Proliferation Assay in human neuroprogenitor cells, Mundy Lab (AID 2284224; active = hit-call score of the fitted dose curve at least 0.9, where 1 is the maximum;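 note: human neural progenitor cells hNP1 derived from WA09 embryonic stem cells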). In short, it runs like this:
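Human neuroprogenitors (hNP1, WA09 lineage) receive test chemical after 40 to 44 hours of attachment. A four-hour BrdU pulse begins twenty hours later, followed by fixation and high content imaging; signal is referenced to DMSO controls.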

Assay [9] in a line: TAMU_PeakParms_SingleDonor1434_Chronotropy: Texas A&M University (TAMU) 1.5-hr Human Induced Pluripotent Stem Cell (iPSC)-derived Cardiomyocytes Calcium (Ca+2) Flux Assay for Cardiotoxicity: Chronotropy (changes in peak frequency) (AID 2284217). Conditions: actives raise or lower the signal. In short, it runs like this: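 iPSC-derived cardiomyocytes (single donor 1434) dosed at 0.2, 1, 10 and 100 uM in 0.5% DMSO for 1.5 h at 37C; Ca2+ dye fluorescence gave average beat frequency. Zero-beat points removed; bidirectional fit versus DMSO, POD as EC05.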

Assay [10] is described as follows: BSK_BT_PBMCCytotoxicity: PBMC Cytotoxicity Assessment in the BioMAP Diversity Plus: BT Assay (AID 2284225).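 Note: PBMC viability measured by Alamar Blue dye reduction fluorescence.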 The settings on record: primary human B cells with PBMC. Put shortly: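 75,000 cells/well; cpd 1 h → SEB + TSST-1 (20 ng/mL final each) → 90 h → Alamar Blue 6 h → fluor. 546/580 nm. DMSO = neg. control/baseline.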

For `CCOC(=O)CC(SP(=O)(OC)OC)C(=O)OCC` (stereo not drawn), the compound was classed as inactive in assay [1], in [2], in [3], in assay [4], in assay [5] and in [6].

Regarding `CCCSP(=O)(OCC)SCCC`, the call in assay [1], in [2], in [3], in assay [4], in assay [7] and in assay [5] was inactive. Moreover, the outcome in assay [6] and in assay [8] was inactive.

Broadly, the AC50 is the concentration at which the activity in the assay is half-maximal. For the compound `COP(=O)(OC)C(O)C(Cl)(Cl)Cl` (stereo not drawn), the AC50 in assay [1], in assay [2] and in assay [8] was 50 µM (active) in each case. Besides, the call in assay [5] was inactive.

For the compound `CCOP(=O)(NC(C)C)Oc1ccc(SC)c(C)c1` (stereo not drawn), the result in [1], in assay [2], in [5], in [6] and in [8] was inactive.

For `CCOP(=S)(OCC)Oc1ccc([N+](=O)[O-])cc1`, the AC50 in assay [1] and in assay [2] was 15 µM (active) in each case. In addition, the outcome in [9], in assay [5] and in assay [6] was inactive.

For `CN1COCN(Cc2cnc(Cl)s2)C1=N[N+](=O)[O-]`, the compound was classed as inactive in assay [1], in assay [2], in assay [5], in [6] and in [8].

For `CSC1=N[C@@](C)(c2ccccc2)C(=O)N1Nc1ccccc1`, the outcome in [1], in assay [2], in assay [5], in [6] and in [8] was inactive.

In the case of `COP(=O)(OC)OC(Br)C(Cl)(Cl)Br` (stereo not drawn), the half-maximal activity concentration (AC50) was 50 µM (active) and 10.7 µM (active) in assay [1]; 23.2 µM (active) and 9.92 µM (active) in assay [2]; 50 µM (active) in assay [5]; 9.92 µM (active) in assay [6]; 14 µM (active) and 16.7 µM (active) in [8]. The compound was classed as inactive in [5] and in [6].

With `CCCCSP(=O)(SCCCC)SCCCC`, the AC50 is 66.3 µM (active) and 12.9 µM (active) in [1]; 73.5 µM (active) and 15.5 µM (active) in [2]; 16.1 µM (active) in assay [5]; 22.9 µM (active) in assay [6]; 50 µM (active) and 74.1 µM (active) in [8]. The compound was classed as inactive in [5] and in [6].

As to `CCCSP(=O)(OCC)Oc1ccc(Br)cc1Cl` (stereo not drawn), the result in assay [1], in [2], in [7], in assay [5] and in assay [6] was inactive.

As to `CC(=NC#N)N(C)Cc1ccc(Cl)nc1`, the result in assay [1], in [2], in [5], in assay [6] and in assay [8] was inactive.

As for `CCOP(=S)(OCC)Oc1ccc2c(C)c(Cl)c(=O)oc2c1`, the result in [1], in assay [2], in [5], in assay [6] and in [8] was inactive. The AC50 in assay [3] was 22.1 µM (active); in [4], 18.6 µM (active); in [7], 18.9 µM (active).

As to `C[N+]1(C)CCCCC1`, the compound was classed as inactive in assay [1], in assay [2], in assay [5] and in assay [6].

For `CCOP(=S)(OCC)OC(Cl)C(Cl)(Cl)Cl` (stereo not drawn), the AC50 is 83.9 µM (active) and 16.2 µM (active) in [1]; 85.8 µM (active) and 15.9 µM (active) in assay [2]; 12.8 µM (active) in [5]; 16.7 µM (active) in assay [6]; 50 µM (active) and 75.1 µM (active) in [8]. Moreover, the compound was classed as inactive in assay [5] and in assay [6].

As for `CCOP(=S)(OCC)Oc1cc(C)nc(C(C)C)n1`, the compound was called inactive in assay [1], in assay [2], in assay [5], in [6] and in [8].

In the case of `CCOP(=S)(Oc1cnc(C(C)(C)C)nc1)OC(C)C` (stereo not drawn), the AC50 in assay [1] is 16.2 µM (active); in [2], 16.6 µM (active); in assay [7] it was 79.3 µM (active); in assay [5] it was 18.6 µM (active); in [6], 14.6 µM (active); in assay [8] it was 77.6 µM (active). The outcome in assay [1], in assay [2], in [3], in assay [4], in assay [5] and in [6] was inactive. For the same compound, the outcome in assay [8] was inactive.

Take `CC[C@H](C)[C@H]1O[C@]2(C=C[C@@H]1C)C[C@@H]1C[C@@H](C/C=C(\C)[C@@H](O[C@H]3C[C@H](OC)[C@@H](O[C@H]4C[C@H](OC)[C@@H](NC)[C@H](C)O4)[C@H](C)O3)[C@@H](C)/C=C/C=C3\CO[C@@H]4[C@H](O)C(C)=C[C@@H](C(=O)O1)[C@]34O)O2`: the AC50 in assay [1] is 441 nM (active) and 565 nM (active); in assay [2] it was 522 nM (active) and 658 nM (active); in assay [5], 657 nM (active) and 1.79 µM (active); in assay [6], 1.12 µM (active) and 1.1 µM (active). In assay [8], the compound was classed as inactive.

As to `S=C1NCCN1`, the compound was classed as inactive in [1], in [2], in assay [5], in assay [6] and in [8].

In the case of `COP(=O)(NC(C)=O)SC` (stereo not drawn), the compound was classed as inactive in [1], in assay [2], in assay [3], in [4], in [5] and in [6].

On to `C=C(C)[C@H]1Cc2c(ccc3c2O[C@@H]2COc4cc(OC)c(OC)cc4[C@@H]2C3=O)O1`, for which the result in [9] was inactive.

On to `CC(C)N(C(=O)SCC(Cl)=C(Cl)Cl)C(C)C`, for which the AC50 was 23.6 µM (active) in [1], 23.7 µM (active) in assay [2] and 24.1 µM (active) in assay [6]. Moreover, the result in [5] was inactive.

In the case of `CCOP(=O)(SC(C)CC)N1CCSC1=O` (stereo not drawn), the compound was classed as inactive in assay [1], in assay [2], in [3], in assay [4], in assay [7] and in assay [5]. For the same compound, in assay [6], the result was inactive.

Turning to `CON=C(C(=O)OC)c1ccccc1CON=C(C)c1cccc(C(F)(F)F)c1`, the AC50 in assay [1] was 0.32 µM (active); in [2], 0.664 µM (active); in assay [5], 1.24 µM (active); in assay [6], 3.43 µM (active); in [8] it was 79.9 µM (active).

Regarding `CC1=NNC(=O)N(/N=C/c2cccnc2)C1`, the outcome in assay [1], in [2], in assay [5] and in assay [6] was inactive.

Take `CCOP(=O)(OCC)Oc1cc(C)nc(C(C)C)n1`: the compound was called inactive in assay [1], in [2], in [5], in assay [6] and in assay [8].

In the case of `CCOP(=S)(OCC)SCCSCC`, the call in assay [1], in assay [2], in assay [5], in assay [6] and in assay [8] was inactive.

For the compound `O=[N+]([O-])c1cc(C(F)(F)F)c(Cl)c([N+](=O)[O-])c1Nc1ncc(C(F)(F)F)cc1Cl`, the AC50 in [1] is 0.94 µM (active); in [2], 1.06 µM (active); in assay [5], 0.962 µM (active); in assay [6] it was 1.9 µM (active); in assay [8], 1.89 µM (active); in assay [10], 4.22 µM (active).

In the case of `CN(C)[C@@H]1C(=O)C(C(N)=O)=C(O)[C@@]2(O)C(=O)C3=C(O)c4c(O)cccc4[C@@](C)(O)[C@H]3[C@H](O)[C@@H]12`, the AC50 in assay [1] is 50 µM (active); in assay [2], 50 µM (active); in assay [5], 72.5 µM (active); in [6] it was 50 µM (active); in assay [8], 90.6 µM (active). The result in assay [10] was inactive.
